Screening results deposited in PubChem by National Center for Advancing Translational Sciences (NCATS).
HP1b binding inh = inhibitors of HP1-beta chromodomain binding to methylated histone tails | AlphaScreen HP1-beta / biotin-H3K9me3 peptide binding | Potency, µM (series often up to 114 µM), inactives show top-dose activity change, negative = inhibition, usual class: inhibitors | 390,000 tested, 0.56% active; further: nearly all actives have a fitted effect of over 70% in size
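Compound inhibition of the preformed complex between 50 nM HP1-beta and 50 nM biotinylated H3K9me3 peptide was read by AlphaScreen. Buffer was PBS pH 7.4 with 0.01% Tween-20. Incubations ran 30 min at room temperature, with 10 ug/mL donor/acceptor beads.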
JMJD2A Tudor inh = blocks the human JMJD2A Tudor domain. AlphaScreen JMJD2A-Tudor / H3K4me3 peptide binding. Potency, µM (doses to about 114 µM), for the others: top-dose activity change, negative = inhibition, usual class: inhibitors. 390,000 tested, 4.4% active. AID 504339; further: on the % scale 0 is the no-effect control and ±100 the full control effect; nearly all actives have a fitted effect of over 50% in size
G9a block = inhibitors of human histone lysine methyltransferase G9a. Q96KQ7. G9a H3K9 monomethylation, AlphaScreen, 2 h. AID 504332. 350,000 tested, 8.8% active. Potency, µM (doses to about 102 µM), without a hit: at the highest dose activity, negative = inhibition, usual class: inhibitors; further: on the % scale 0 is the no-effect control and ±100 the full control effect; nearly all actives have a fitted effect of over 75% in size
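Chemiluminescent proximity detection of H3K9 monomethylation, read after 10 min bead incubation in the dark. Reaction: 20 nM G9a, 500 nM biotin-H3K9 peptide, 20 uM SAM cofactor, 2 h, room temperature, following 15 min enzyme-compound preincubation.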
PLK1 PBD block = PLK1 (human) polo-box domain binding inhibition. P53350. Plk1 PBD binding of FITC phosphopeptide, fluorescence polarization. Potency, µM, for the others: max response, negative = inhibition, hits mostly inhibitors. 360,000 tested, 2.8% active. AID 720504; further: series mostly up to about 57 µM; on the % scale 0 is the no-effect control and ±100 the full control effect; nearly all actives have a fitted effect of over 65% in size
Target sequence (P53350 whole entry, looked up, the tested form may be a part): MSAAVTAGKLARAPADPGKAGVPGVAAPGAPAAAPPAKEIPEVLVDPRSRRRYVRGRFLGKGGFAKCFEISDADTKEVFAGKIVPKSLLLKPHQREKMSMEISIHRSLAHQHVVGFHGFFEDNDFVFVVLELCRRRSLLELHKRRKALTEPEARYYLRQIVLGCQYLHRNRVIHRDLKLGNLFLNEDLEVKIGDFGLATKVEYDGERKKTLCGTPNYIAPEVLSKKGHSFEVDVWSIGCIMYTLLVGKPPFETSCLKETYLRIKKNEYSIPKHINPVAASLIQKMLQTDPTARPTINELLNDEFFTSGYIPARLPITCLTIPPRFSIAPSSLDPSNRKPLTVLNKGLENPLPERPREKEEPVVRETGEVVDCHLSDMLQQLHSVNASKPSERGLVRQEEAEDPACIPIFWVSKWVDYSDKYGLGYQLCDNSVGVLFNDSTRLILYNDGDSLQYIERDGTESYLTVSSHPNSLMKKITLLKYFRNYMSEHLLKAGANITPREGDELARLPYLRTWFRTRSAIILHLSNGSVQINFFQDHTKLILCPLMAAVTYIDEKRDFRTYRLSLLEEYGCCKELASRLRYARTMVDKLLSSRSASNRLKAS
VDR inhibitor = blocks the human vitamin D receptor; VDR-SRC2-3 peptide fluorescence polarization, 2 h; Potency, µM, without a hit: max response, negative = inhibition, usual class: inhibitors; P11473; 400,000 tested, 0.93% active; further: on the % scale 0 is the no-effect control and ±100 the full control effect
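The screen uses fluorescence polarization to detect compounds that interfere with recruitment of the SRC2-3 coactivator peptide to VDR; plates are read after 2 h at room temperature.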
BAZ2B inh = inhibitors of human BAZ2B bromodomain. 360,000 tested, 4.4% active. AID 504333. Q9UIF8. Potency, µM (highest dose often 114 µM), without a hit: at the top dose activity change, negative = inhibition, actives largely listed as inhibitors. AlphaScreen BAZ2B-H3K14Ac peptide displacement; further: on the % scale 0 is the no-effect control and ±100 the full control effect; nearly all actives have a fitted effect of over 60% in size
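BAZ2B 50 nM plus b-H3(5-23)K14Ac 50 nM, PBS pH 7.4/0.01% Tween-20, 30 min RT; compound added (max 110 uM), 30 min RT; streptavidin donor/Ni-chelate acceptor beads 10 ug/mL final, 20 min dark; AlphaScreen read.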
Active calls of the source: *; ? = inconclusive; / = not tested or not shown; ! = a repeat was not active; [ ] = dose if it differs, or a comment. This is a sample that favours compounds with a hit; in the whole collection about 11% have one here. The call rests on the fitted dose curve; in most records, active means well fitted curve in the direction sought with a large enough effect; inconclusive means small, poorly fitted or top-dose-only effect, or another doubt; inactive means no such curve, though single readings can be large; an effect the other way counts as inactive or inconclusive. Potency means the concentration at half of the fitted maximal effect.

SMILES	HP1b binding inh	JMJD2A Tudor inh	G9a block	PLK1 PBD block	VDR inhibitor	BAZ2B inh
CCCOc1ccc2[nH]cc(C3=CCNCC3)c2n1	/	/	/	/	-27%	/
COC(=O)c1ccc(N2C(=O)CC(N3CCC(O)(c4ccc(Br)cc4)CC3)C2=O)cc1 (centres undefined)	49%	-9%	11µM*	0%	-11%	4%
Cc1c(C=O)c2ccccc2n1Cc1cccc(F)c1	?	?	5%[59 µM]	?	20µM*	13%
Cc1ccc(CSCCNS(=O)(=O)c2ccc([N+](=O)[O-])cc2)cc1	-7%	?	?	2%	0%	?
O=C(OCC(=O)N1CCOCC1)c1ccc[nH]c1=O	-4%	18µM*	20µM*	-8%	-14%	/
c1ccc2c(N3CCNCC3)cccc2c1	51%	-16%	17µM*!	-7%	-8%	/
O=C1NC(=O)C(=Cc2coc3ccccc3c2=O)C(=O)N1	-2%	-22%	35µM*	11µM*	?	/
CC1OC(O[C@@H]2C(O)CC(O[C@@H]3C(O)C[C@@H](OC4CC[C@]5(C)[C@H](CC[C@H]6[C@@H]5CC[C@]5(C)C(C7=CC(=O)OC7)C(O)C[C@@]65O)C4)OC3C)OC2C)CC(O)C1O (some centres undefined)	/	/	/	/	-2%	/
CCCCCN1C(=O)c2cc(OC)ccc2[C@@]2(C(=O)OCC)Cc3cc(Cl)ccc3[C@@H]12	/	/	/	4.7µM*	/	/
NC[C@H](CS(=O)(=O)O)c1ccc(Cl)cc1	/	/	/	/	9%	/
COc1cccc(CNC(=O)c2cccc(S(=O)(=O)N3CCN(C)CC3)c2)c1	-1%	-10%	40µM*	-6%	1%	-9%
NC(=NCCC[C@H](N)C(=O)O)N[N+](=O)[O-]	/	/	14%[59 µM]	/	3%	/
CN(c1ccc(O)cc1)c1ccc([N+](=O)[O-])c2nonc12	/	/	/	-8%	/	/
CSc1nn(-c2ccc(C(=O)OCC(=O)NC(=O)NC(C)C)cc2)c(=S)s1	-10%	?	-19%[59 µM]	-6%	0%	?
CN1C(=O)C(=Cc2ccc(N3CCOCC3)o2)C(=O)N(C)C1=O	16%	0%	?	106%	0%	-27%
CCCCCC[C@H]1C(=O)O[C@H](C)[C@H](NC(=O)c2cccc(NC=O)c2O)C(=O)O[C@@H](C)[C@H]1OC(=O)CC(C)C	/	/	1%[21.5 µM]	/	1%	/
CCOC(=O)c1ccc(NC(=O)C2C3C=CC(O3)C2C(=O)O)cc1 (centres undefined)	/	/	35µM*	/	/	-3%
C=C(C)C1Cc2c(ccc3c(=O)c4c(oc23)COc2cc(OC)c(OC)cc2-4)O1 (centres undefined)	/	/	/	/	-4%	/
CCCCCCCCCCCCCCOS(=O)(=O)O	/	/	/	/	28µM*	/
CSc1ccc(CN2CCN(C(=O)COc3ccc(C)cc3)CC2)cc1	?	8.9µM*	10µM*	-4%	5%	56µM*
CC(C)=CCCC1(C)C=Cc2c(O)c3c(c(CC=C(C)C)c2O1)OC12C(CC4CC1C(C)(C)OC2(C/C=C(/C)C(=O)O)C4O)C3=O (centres undefined)	/	/	-7%[2.33 µM]	/	50µM*	/
Cc1ccc2c(c1)C1C[N+](C)(CC(=O)c3ccc(Cl)cc3Cl)CCC1N2C(=O)c1ccc(F)cc1 (centres undefined)	?	16µM*	/	?	-4%	/
CCc1ccc(OCC(=O)N2CCN(CCc3ccncc3)CC2)cc1	51%	-23%	-1%[59 µM]	/	7%	9%
O=C(COc1ccc(Br)cc1)N1CCN(Cc2ccncc2)CC1	?	1µM*	18µM*	-15%	-16%	-3%
N#Cc1ccc(C(=O)N2CCN(c3nc4ccc(F)cc4s3)CC2)cc1	40%	0%	5%[59 µM]	/	25%	0%
SMILES	HP1b binding inh	JMJD2A Tudor inh	G9a block	PLK1 PBD block	VDR inhibitor	BAZ2B inh
O=C(O)[C@@H]1CSC(c2cccnc2)N1 (some centres undefined)	/	/	/	/	-9%	/
NCC[C@H](NC(=O)[C@@H](N)CCCN=C(N)N[N+](=O)[O-])C(N)=O	/	/	/	/	6%	/
NC(=S)N/N=C/c1coc2ccccc2c1=O	30%	-24%	20%[59 µM]	-9%	-8%	-11%
CCOC(=O)CN1C(=O)CC(C[C@@H](O)C2C[C@@H](C)C[C@H](C)C2=O)CC1=O (some centres undefined)	/	/	?	/	3%	/
O=C(COC(=O)Cc1ccccc1)Nc1cccnc1Cl	34%	1%	8%	-7%	26%	-13%
CC1=NN(c2ccccc2)C(=O)C1/C=C1/C(=O)NC(=O)N(c2cc(C)cc(C)c2)C1=O (centres undefined)	-2%	?	?	-17%	-23%	?
C/C(=N\N(C)c1ccccc1)c1c(O)[nH]c(=O)[nH]c1=O	21%	-7%	50µM*	7%	-14%	-3%
O=C(COc1ccc(Br)cc1)N1CCN(Cc2ccc3c(c2)OCO3)CC1	?	8.9µM*	/	-8%	-1%	50µM*
CN1Cc2cnnn2-c2ccccc2C1C#N (centres undefined)	37%	-15%	/	-7%	2%	/
CC12C=CC(=O)C=C1CCC1C2=CCC2(C)C1CC[C@@H]2C(=O)CN1CCN(c2cc(N3CCCC3)nc(N3CCCC3)n2)CC1 (some centres undefined)	/	/	13µM*	/	3.2µM*	/
NC[C@@H]1O[C@H](OC2[C@@H](CO)O[C@@H](OC3[C@H](O)[C@H](N)C[C@H](N)[C@H]3OC3O[C@H](CO)[C@@H](O)[C@H](O)[C@@H]3N)[C@H]2O)C(N)[C@H](O)[C@@H]1O (some centres undefined)	/	/	23%[59 µM]	/	-12%	/
N#Cc1ccc(CN2CC[C@@]3(CCCNC3)C2)cc1	/	/	-10%[12.7 µM]	/	-5%	/
Cc1cc(C)cc(-n2c(/C=C/c3cccc(F)c3)nc3ccccc3c2=O)c1	4%	-14%	4%[59 µM]	/	7%	5%
CN1C(=O)NC(=O)/C(=C\c2ccc([N+](=O)[O-])o2)C1=O	25µM*	16µM*	13µM*	2.7µM*	?	35µM*
CCN(CC)C(=O)Cn1cc(C=C2C(=O)N(C)C(=O)N(C)C2=O)c2ccccc21	31%	-11%	0%[2.33 µM]	30µM*	-8%	8%
CSCCC(=O)Nc1cc(S(=O)(=O)N2CCOCC2)ccc1N1CCN(C)CC1	19%	-16%	?	-17%	14%	-2%
CCOC(=O)[C@]12Cc3ccccc3[C@H]1N(Cc1ccccc1)C(=O)c1cc(OC)ccc12	/	/	/	-28%	/	/
O=C(CN1CCCCC1)c1ccccc1Cl	38%	-23%	1.6µM*	-16%	?	-1%
CN1CCC(O)(c2ccc(Cl)cc2)C(C(=O)c2ccc(Cl)cc2)C1 (centres undefined)	34%	-20%	10µM*	4.7µM*	?	-8%
Cc1ccc(N=Nc2cc(C)ccc2N)cc1	?	?	/	-12%	-8%	7.9µM*
